Reference: PubChem BioAssay (NCI)
The panel holds about 83,000 compounds, 20% with a hit somewhere; the sample as a whole holds those more often.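 Each cell line was grown in a 96-well plate and treated with one concentration of compound for 48 hours. Values below 10 were considered active.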 The source made the active and inactive calls.

Key:
Assay in all cases: NCI-60 one-dose screen, 48 h (100 = growth as untreated, 0 = no growth, -100 = all killed)
A549/ATCC NSCLC = details: 10 µM unless noted
DU-145 prostate = details: 10 µM unless noted
K-562 leukemia = details: 10 µM unless noted
RXF 393 renal = details: 10 µM unless noted
SF-295 CNS = details: 10 µM unless noted
UACC-257 melanoma = details: 10 µM unless noted
HCT-15 colon = details: 10 µM
HT29 colon = details: 10 µM unless noted
LOX IMVI melanoma = details: 10 µM unless noted
SN12C renal = details: 10 µM unless noted
CAKI-1 renal = details: 10 µM unless noted
A498 renal = details: 10 µM unless noted
HL-60(TB) leukemia = details: 10 µM unless noted
MOLT-4 leukemia = details: 10 µM
OVCAR-8 ovarian = details: 10 µM unless noted
OVCAR-4 ovarian = details: 10 µM unless noted
SK-OV-3 ovarian = details: 10 µM unless noted
HS 578T breast = details: 10 µM unless noted
BT-549 breast = details: 10 µM
HCC-2998 colon = details: 10 µM unless noted

Measured: growth

CCOC(=O)/C(C#N)=C/c1ccc(N(CCCl)CCCl)cc1
active: CAKI-1 renal -9.24%
inactive: A549/ATCC NSCLC 85.2% | DU-145 prostate 98.8% | K-562 leukemia 98.6% | RXF 393 renal 93.3% | SF-295 CNS 43.6% | UACC-257 melanoma 103% | HCT-15 colon 91.1% | HT29 colon 92.5% | LOX IMVI melanoma 92% | SN12C renal 72.4% | A498 renal 95.5% | HL-60(TB) leukemia 85.2% | MOLT-4 leukemia 84.7% | OVCAR-8 ovarian 71.6% | OVCAR-4 ovarian 61.5% | SK-OV-3 ovarian 92.6% | HS 578T breast 103% | BT-549 breast 95.3% | HCC-2998 colon 105%

OC1(c2ccccc2F)c2ccccc2C2=NCCN21 (centres undefined)
inactive: A549/ATCC NSCLC 114% | DU-145 prostate 113% | K-562 leukemia 88.7% | SF-295 CNS 91.8% | UACC-257 melanoma 111% | HCT-15 colon 108% | HT29 colon 105% | LOX IMVI melanoma 96.9% | SN12C renal 101% | CAKI-1 renal 64.4% | A498 renal 105% | HL-60(TB) leukemia 83.8% | MOLT-4 leukemia 97.7% | OVCAR-8 ovarian 104% | OVCAR-4 ovarian 107% | SK-OV-3 ovarian 105% | HS 578T breast 110% | BT-549 breast 110% | HCC-2998 colon 100%
active: RXF 393 renal -10.4%

O=C(O)c1cccc(CCl)c1
inactive: A549/ATCC NSCLC 96% | DU-145 prostate 108% | K-562 leukemia 101% | RXF 393 renal 112% | UACC-257 melanoma 94.2% | HCT-15 colon 93% | HT29 colon 102% | LOX IMVI melanoma 95.8% | SN12C renal 107% | CAKI-1 renal 106% | A498 renal 117% | HL-60(TB) leukemia 93.4% | MOLT-4 leukemia 93.2% | OVCAR-8 ovarian 96.5% | OVCAR-4 ovarian 105% | SK-OV-3 ovarian 99.7% | BT-549 breast 96.6% | HCC-2998 colon 112%

N#Cc1ncc(/N=C/c2ccc(N(CCCl)CCCl)cc2)s1
active: CAKI-1 renal 7.36%
inactive: A549/ATCC NSCLC 86% | DU-145 prostate 49.2% | K-562 leukemia 37.6% | RXF 393 renal 84.7% | SF-295 CNS 58.4% | UACC-257 melanoma 82.4% | HCT-15 colon 50.6% | HT29 colon 91.6% | LOX IMVI melanoma 61.3% | SN12C renal 55.9% | A498 renal 88.2% | HL-60(TB) leukemia 39.3% | MOLT-4 leukemia 42.7% | OVCAR-8 ovarian 78.3% | OVCAR-4 ovarian 81.9% | SK-OV-3 ovarian 78.5% | HS 578T breast 90.4% | BT-549 breast 66% | HCC-2998 colon 96.8%

CC(C)(O)/C=C/C(=O)[C@](C)(O)[C@H]1[C@H](O)C[C@@]2(C)[C@@H]3CC=C4[C@@H](C=C(O)C(=O)C4(C)C)[C@]3(C)C(=O)C[C@]12C
active: A549/ATCC NSCLC 0.767% | DU-145 prostate -40.2% | K-562 leukemia -32.4% | RXF 393 renal 0.503% | SF-295 CNS -43.2% | UACC-257 melanoma 0.414% | HCT-15 colon -52% | HT29 colon -31.1% | LOX IMVI melanoma -59.6% | SN12C renal 7% | CAKI-1 renal -57.2% | A498 renal -79.8% | HL-60(TB) leukemia -38.9% | MOLT-4 leukemia -15.1% | OVCAR-4 ovarian -45.9% | SK-OV-3 ovarian 5.63% | HS 578T breast -17.4% | BT-549 breast -60.1% | HCC-2998 colon -99%

Nc1cccc2c1Oc1ccccc1O2
inactive: A549/ATCC NSCLC 97% | DU-145 prostate 120% | K-562 leukemia 96.4% | RXF 393 renal 145% | SF-295 CNS 119% | UACC-257 melanoma 102% | HCT-15 colon 102% | HT29 colon 119% | LOX IMVI melanoma 93.1% | SN12C renal 106% | CAKI-1 renal 88% | A498 renal 118% | HL-60(TB) leukemia 107% | MOLT-4 leukemia 103% | OVCAR-8 ovarian 104% | OVCAR-4 ovarian 115% | SK-OV-3 ovarian 184% | HS 578T breast 112% | BT-549 breast 104% | HCC-2998 colon 109%

Cc1cc([N+](=O)[O-])c(Cl)cc1NS(=O)(=O)c1ccccc1
inactive: DU-145 prostate 104% | K-562 leukemia 71% | RXF 393 renal 91.9% | SF-295 CNS 65.7% | HCT-15 colon 73.1% | HT29 colon 82.1% | LOX IMVI melanoma 81.2% | SN12C renal 78.1% | CAKI-1 renal 63.7% | A498 renal 67.2% | HL-60(TB) leukemia 57.3% | MOLT-4 leukemia 74.5% | OVCAR-8 ovarian 78.1% | OVCAR-4 ovarian 71.4% | SK-OV-3 ovarian 96% | HS 578T breast 72.5% | BT-549 breast 62.5% | HCC-2998 colon 80.6%

NC(Cc1ccc(O)cc1)C(=O)N/N=C/c1ccc(N(CCCl)CCCl)cc1 (centres undefined)
inactive: A549/ATCC NSCLC 52.3% | DU-145 prostate 69.2% | K-562 leukemia 41.3% | RXF 393 renal 95.3% | SF-295 CNS 48.5% | UACC-257 melanoma 93.6% | HCT-15 colon 85.8% | HT29 colon 100% | LOX IMVI melanoma 44.4% | SN12C renal 46.4% | CAKI-1 renal 25.9% | A498 renal 82.3% | MOLT-4 leukemia 29.8% | OVCAR-8 ovarian 80.5% | OVCAR-4 ovarian 90.6% | SK-OV-3 ovarian 90% | HS 578T breast 91.9% | BT-549 breast 73.3% | HCC-2998 colon 87.2%
active: HL-60(TB) leukemia 8.82%

O=c1cc[nH]c(=O)o1
inactive: DU-145 prostate 104% | K-562 leukemia 105% | RXF 393 renal 114% | SF-295 CNS 101% | HCT-15 colon 104% | HT29 colon 95.9% | LOX IMVI melanoma 97.9% | SN12C renal 105% | CAKI-1 renal 102% | A498 renal 114% | HL-60(TB) leukemia 80.2% | MOLT-4 leukemia 97.4% | OVCAR-8 ovarian 96.6% | OVCAR-4 ovarian 104% | SK-OV-3 ovarian 102% | HS 578T breast 120% | BT-549 breast 102% | HCC-2998 colon 116%

CN1CCN(C(=O)COc2ccc(/C=C3\CC4C5CC=C6CC(Cl)CCC6(C)C5CCC4(C)C3=O)cc2)CC1 (centres undefined)
active: HT29 colon -9.75%
inactive: A549/ATCC NSCLC 65% | DU-145 prostate 64.9% | K-562 leukemia 18.3% | RXF 393 renal 79% | SF-295 CNS 82.8% | UACC-257 melanoma 38.8% | HCT-15 colon 54.4% | LOX IMVI melanoma 23.5% | SN12C renal 79.7% | CAKI-1 renal 70.1% | A498 renal 75.3% | HL-60(TB) leukemia 38.3% | MOLT-4 leukemia 59.3% | OVCAR-8 ovarian 78.9% | OVCAR-4 ovarian 70.7% | SK-OV-3 ovarian 85.8% | BT-549 breast 87.3% | HCC-2998 colon 90.6%

O=CN1N=C(c2ccccc2)CC1c1sc(N(CCCl)CCCl)nc1Cl (centres undefined)
inactive: A549/ATCC NSCLC 88.4% | DU-145 prostate 111% | K-562 leukemia 78.1% | RXF 393 renal 108% | SF-295 CNS 94.8% | UACC-257 melanoma 97.4% | HCT-15 colon 92.8% | HT29 colon 92.2% | LOX IMVI melanoma 98.6% | SN12C renal 96.1% | CAKI-1 renal 79.6% | A498 renal 123% | HL-60(TB) leukemia 94% | MOLT-4 leukemia 85.6% | OVCAR-8 ovarian 91% | OVCAR-4 ovarian 96.2% | SK-OV-3 ovarian 79.2% | HS 578T breast 90.2% | BT-549 breast 95.3% | HCC-2998 colon 103%

O=C(/C=C/c1ccccc1)N[C@@H](CO)Cc1cnc[nH]1
inactive: DU-145 prostate 114% | K-562 leukemia 107% | RXF 393 renal 118% | SF-295 CNS 98.9% | HCT-15 colon 98.6% | HT29 colon 105% | LOX IMVI melanoma 97.2% | SN12C renal 105% | CAKI-1 renal 100% | A498 renal 115% | HL-60(TB) leukemia 98.8% | MOLT-4 leukemia 93.8% | OVCAR-8 ovarian 99.8% | OVCAR-4 ovarian 96.8% | SK-OV-3 ovarian 113% | HS 578T breast 116% | BT-549 breast 103% | HCC-2998 colon 112%

CCC(CO)NC1CCCCC1 (centres undefined)
inactive: A549/ATCC NSCLC 93.8% | DU-145 prostate 91.1% | K-562 leukemia 16.6% | RXF 393 renal 45% | SF-295 CNS 113% | UACC-257 melanoma 89.9% | HCT-15 colon 76.4% | LOX IMVI melanoma 27.9% | SN12C renal 75.8% | CAKI-1 renal 61.5% | A498 renal 71.6% | HL-60(TB) leukemia 60.9% | MOLT-4 leukemia 88% | OVCAR-8 ovarian 78.9% | OVCAR-4 ovarian 89% | SK-OV-3 ovarian 102% | HS 578T breast 91.2% | BT-549 breast 108% | HCC-2998 colon 86.4%
active: HT29 colon 5.74%

CC(=O)Oc1ccc(Cl)cc1
inactive: A549/ATCC NSCLC 97.9% | K-562 leukemia 94.5% | RXF 393 renal 105% | SF-295 CNS 112% | UACC-257 melanoma 95.1% | HCT-15 colon 95.1% | HT29 colon 98.3% | LOX IMVI melanoma 90.5% | CAKI-1 renal 90.5% | A498 renal 82.2% | HL-60(TB) leukemia 98.4% | MOLT-4 leukemia 90.3% | OVCAR-8 ovarian 101% | OVCAR-4 ovarian 97.3% | SK-OV-3 ovarian 98.1% | HS 578T breast 90.3% | BT-549 breast 98.3% | HCC-2998 colon 96.1%

CCC(/C=C(C)/C=C/C(=O)c1c(O)c(-c2ccc(O)cc2)c[nH]c1=O)CO (centres undefined)
inactive: A549/ATCC NSCLC 90.2% | RXF 393 renal 104% | SF-295 CNS 81.1% | UACC-257 melanoma 92.4% | HCT-15 colon 91.6% | HT29 colon 107% | LOX IMVI melanoma 87.2% | SN12C renal 91.7% | CAKI-1 renal 81.8% | A498 renal 70.9% | MOLT-4 leukemia 31.5% | OVCAR-8 ovarian 92.4% | HS 578T breast 83.8% | BT-549 breast 78.8% | HCC-2998 colon 106%
active: DU-145 prostate 9.29% | K-562 leukemia 7.07% | HL-60(TB) leukemia 4.76%

C=CC(O)CN1CC1CC (centres undefined)
inactive: A549/ATCC NSCLC 92.8% | DU-145 prostate 108% | K-562 leukemia 101% | RXF 393 renal 115% | SF-295 CNS 102% | UACC-257 melanoma 88.6% | HCT-15 colon 102% | LOX IMVI melanoma 92.6% | SN12C renal 99% | A498 renal 89.5% | HL-60(TB) leukemia 101% | MOLT-4 leukemia 96.2% | OVCAR-8 ovarian 89.1% | OVCAR-4 ovarian 112% | SK-OV-3 ovarian 107% | HS 578T breast 97.3% | BT-549 breast 93.5% | HCC-2998 colon 96.2%

NC(=O)SCC(=O)Nc1ccc([As](=O)(O)O)cc1
inactive: A549/ATCC NSCLC 85.9% | DU-145 prostate 101% | K-562 leukemia 75.5% | RXF 393 renal 95.7% | SF-295 CNS 111% | UACC-257 melanoma 74.1% | HCT-15 colon 81.5% | HT29 colon 93.7% | LOX IMVI melanoma 68.8% | SN12C renal 89.8% | CAKI-1 renal 109% | A498 renal 113% | HL-60(TB) leukemia 56.9% | MOLT-4 leukemia 86.1% | OVCAR-8 ovarian 83.4% | OVCAR-4 ovarian 99.8% | SK-OV-3 ovarian 135% | HS 578T breast 82.3% | BT-549 breast 92% | HCC-2998 colon 82%
